Results reported in the supplement of paper PMC6555819.

Experiments:
Test in all cases: PBM binding z-score (relative to random genomic background probes); higher = stronger binding; sequences stand for … in GC…GCGATTGACAGCGTAGAATGAAGG
[1] = tested on: FXR:RXRa (NR concentration 270 nM, RXRa partner concentration 90 nM)
How it was run: (§1)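 Binding z-scores take random background probes as their reference. They come from custom Agilent 4×180K protein-binding microarrays incubated 1 h with ligand-free nuclear receptor dimers, with antibodies against each partner (one per run) detecting binding. Scanned fluorescence was regression-normalized.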

[2] = tested on: LXRa:RXRa (NR concentration 270 nM, RXRa partner concentration 90 nM)
How it was run: as §1

[3] = tested on: LXRa homodimer (NR concentration 270 nM)
How it was run: as §1

[4] = tested on: LXRb:RXRa (NR concentration 270 nM, RXRa partner concentration 90 nM)
How it was run: as §1

[5] = tested on: LXRb homodimer (NR concentration 270 nM)
How it was run: as §1

[6] = tested on: PPARa:RXRa (NR concentration 270 nM, RXRa partner concentration 90 nM)
How it was run: as §1

[7] = tested on: PPARg:RXRa (NR concentration 180 nM, RXRa partner concentration 90 nM)
How it was run: as §1

[8] = tested on: PPARg:RXRa 270nM:90nM, anti-RXR (NR concentration 270 nM, RXRa partner concentration 90 nM)
How it was run: as §1

[9] = tested on: PPARg:RXRa 30nM:10nM, anti-RXR (NR concentration 30 nM, RXRa partner concentration 10 nM)
How it was run: as §1

[10] = tested on: PPARg:RXRa 90nM:30nM, anti-RXR (NR concentration 90 nM, RXRa partner concentration 30 nM)
How it was run: as §1

Sequence | PBM binding z-score [1] | PBM binding z-score [2] | PBM binding z-score [3] | PBM binding z-score [4] | PBM binding z-score [5] | PBM binding z-score [6] | PBM binding z-score [7] | PBM binding z-score [8] | PBM binding z-score [9] | PBM binding z-score [10]
ACCGAAAGGTCGAAGGTGAGTATACCCACCCGAA | 4.73 | 3.55 | -0.00494 | 2.87 | 0.185 | 4.8 | 4.39 | 4.89 | 1.89 | 3.85
TCATATAGGTAAACAGCTGAAAGTCCGTAAGTTA | 1.09 | 0.759 | 0.185 | 0.758 | -0.215 | 1.37 | 0.75 | 2.36 | 3.9 | 3.19
TCATATAGGCAAAGGTGAAAGTCGAACGATATGA | 0.772 | 1.05 | -0.253 | 1.07 | -0.302 | 2.98 | 3.35 | 4.39 | 3.88 | 4.56
TTACCAAGGTGCGCTGAGGTCGTTGATCCAACTC | 0.911 | 0.599 | 0.0298 | 0.588 | -0.404 | 0.971 | -0.397 | -0.0544 | -0.287 | 0.0957
CTTGCTAGGTCATGGTCAGCTAATCTACAGTATG | 3.63 | 2.86 | 0.466 | 1.66 | -0.00744 | 3.61 | 3.05 | 3.54 | 1.34 | 2.35
CAAACTAGGTCAATGGTCAAAGTCGAGCCAACCA | 3.39 | 2.76 | 0.566 | 2.15 | 0.29 | 5.6 | 9.78 | 8.03 | 7.9 | 8.7
TTACCAAGGTGAAGGTCGATGATCCCTCTGTAGA | 1.25 | 0.976 | -0.361 | 1.1 | -0.706 | 2.27 | 2.29 | 3.58 | 1.74 | 3.24
CCTTACAGGTCACTCCAGGTTATAGCATCGGAGT | 5.51 | 7.41 | 5.05 | 5.43 | 1.27 | 4.75 | 3.81 | 3.66 | 1.52 | 2.79
GCTAGTTGGTCGGTAAAAGGTCACACACCGGTCG | 3.17 | 4.03 | 3.77 | 3.81 | 0.63 | 4.74 | 5.58 | 6.73 | 4.85 | 6.87
ATCGAAAGGTCGACGAGGGGAGTATACACCGTTT | 4.13 | 3.51 | 0.159 | 2.8 | 1.07 | 4.15 | 2.47 | 2.77 | 0.952 | 1.67
ATCTCTAGGTAAAGATAATTCAGTGAATGCAAAT | 0.311 | 0.4 | 0.217 | 0.485 | 0.372 | 0.312 | 0.908 | 0.48 | 0.443 | 0.348
GCAAATAGGTAATACAAGGTGAAAGTCCGATTGT | 2.27 | 2.87 | 0.422 | 0.806 | -0.48 | 1.49 | 1.02 | 1.19 | 0.599 | 0.979
CGTCCAAGGACATAGGAGGTCAGTGAAGACAGAT | 1.5 | 1.47 | 1.23 | 1.26 | -0.58 | 2.02 | 0.76 | 0.564 | 0.000734 | 0.268
